An excerpt weighted towards active compounds, which were near 2.2% of everything screened.
BaF3 parental = parental Ba/F3 viability inhibition as JAK2V617F counter-screen; CellTiter-Glo ATP luminescence; inhibition, % at 5.6 µM; hit rate 1.1% among 220,000; AID 1486;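 active means inhibition above a per-campaign cutoff, the mean inhibition of all tested compounds plus 3 SD, cut at about 27% in these data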;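 further: 0% = DMSO wells and 100% = JAK Inhibitor I control wells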
IEC-6 cytotox = IEC-6 cytotoxicity, counter-screen for KLF5 inhibitors. AID 1825. hit rate 0.78% among 290,000. inhibition, % at 5 µM. luminescence viability; in the data active means inhibition above about 22%;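 further: 0% = plate median of test compound wells and 100% = cytotoxic reference compound wells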
APP 5UTR inh = APP translation inhibition. inhibition, % at 2 µM. hit rate 0.82% among 190,000. SH-SY5Y APP 5'UTR-luciferase reporter, luminescence;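 active means inhibition above a set limit, derived from the sample mean plus 3 SD, cut at about 45% in these data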
KLF5 inh = inhibitors of KLF5 expression. inhibition, % at 5 µM. AID 1700. hit rate 0.23% among 290,000. DLD-1 KLF5 promoter-luciferase reporter, luminescence;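 active means inhibition above a per-plate limit of that plate's mean compound inhibition plus 3 SD, cut at about 60% in these data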;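 further: 0% = DMSO wells and 100% = LY294002 at 200 µM; higher means less KLF5 promoter-driven luciferase light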
aSyn UTR inh = 5' untranslated region of α-synuclein, MLPCN primary screen | alpha-synuclein 5'UTR reporter, inhibitor activity | inhibition, % (tested at 7.5 µM) | hit rate 0.82% among 300,000 | AID 1813; in the data active means inhibition above about 60%;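 further: H4 neuroglioblastoma cells stably carrying SNCA 5'UTR luciferase fusion; 0% = DMSO wells and 100% = positive control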
Ba/F3 V617F tox = reduce viability of Ba/F3 cells dependent on JAK2V617F; Ba/F3 EpoR-JAK2V617F viability, ATP luminescence; inhibition, % at 5.6 µM; hit rate 1.1% among 220,000;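 active means inhibition above the campaign mean plus 3 SD over all tested compounds, cut at about 24% in these data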;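 further: cytokine-independent growth of Ba/F3 cells driven by EpoR plus mutant JAK2; 0% = DMSO-treated cells and 100% = JAK inhibitor I control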
Active calls of the source: *; / = no result given.

SMILES	BaF3 parental	IEC-6 cytotox	APP 5UTR inh	KLF5 inh	aSyn UTR inh	Ba/F3 V617F tox
O=C(Nc1ccc(Cl)cc1)Nc1csc([N+](=O)[O-])c1	72.4*	4.8	/	-16.4	1.1	29.8*
CCOC(=O)c1c(NC(=O)CN2C(=O)NC3(CCC(C)CC3)C2=O)sc(C)c1-c1ccc(C)cc1 (stereo not given)	6.5	-4.1	-6.6	1.6	-19.8	-2.9
Cc1csc(NC(=O)C2COc3ccccc3O2)n1 (stereo not given)	-1.4	2.2	-148.8	-80.4	62.3*	-3.2
O=C(CSc1nnc(-c2ccc(Br)cc2)o1)Nc1cccc(C(=O)O)c1	/	-2.7	/	56.1	97.9*	/
Cn1c(=O)oc2cc(S(=O)(=O)N3CCCc4ccccc43)ccc21	44.7*	0.4	37.5	20.4	0.0	54.9*
Cc1nn(C)cc1S(=O)(=O)NC1CCCC1	3.4	5.1	-0.1	15.5	15.1	0.4
CC(=O)c1ccc(NC(=O)c2cnn3ccccc23)cc1	3.0	10.2	-105.3	54.2	78.9*	0.8
CCC(=O)Nc1cccc(-c2ccc(N3CCC(C)CC3)nn2)c1	/	10.5	/	50.0	40.9	/
Cc1ccc(Cl)cc1N1CCN(Cc2cc(=O)n3ccsc3n2)CC1	4.0	0.3	6.2	13.3	23.3	1.7
OC1(c2cccs2)CN(c2ccc(Cl)cc2)C2=[N+]1CCCC2 (stereo not given)	32.2*	0.7	13.7	-45.2	-17.5	16.7
Cc1ccc(N2C(=O)C3C4C=CC(CC4)C3C2=O)cc1[N+](=O)[O-] (stereo not given)	/	3.4	/	-54.9	-4.7	/
COC(=O)c1ccc2c(c1)C(C)(C)C(/C=C/c1ccc(OC)c(OC)c1OC)=[N+]2C	5.7	11.1	29.4	5.9	101.6*	2.3
Cc1ccc(C)c(N2CCN(C(=O)c3ccc(CS(=O)(=O)c4ccccc4C)o3)CC2)c1	7.7	4.0	-11.0	5.0	20.3	1.1
CC(=O)c1ccc(Nc2nc(=O)c3cccnc3s2)cc1	7.1	1.0	4.4	-85.3	-124.2	3.3
CCOC(=O)c1cnc(-n2nc(C)cc2C)nc1NNc1cc(-c2ccccc2)nc(C)n1	6.0	3.6	56.5*	-17.2	92.7*	1.4
CN(C)c1ccc(/C=C/c2nc3ccccc3s2)cc1	1.1	-0.5	-13.7	53.2	81.1*	1.3
Brc1ccccc1C1=Nn2c(nnc2-c2ccco2)SC1	3.3	1.7	/	-8.0	14.3	-4.3
NC(=O)C1=C[C@@H](c2ccc(Br)cc2)C[C@@H](OCCCCO)O1	1.6	2.2	5.5	-14.1	1.3	-3.9
O=C(O)/C=C/c1ccc2ccccc2n1	1.2	-1.0	-2.4	-16.4	-64.2	-2.3
Nc1ccc(-c2nc3c(Cl)cc(N)cc3[nH]2)cc1	-4.7	8.5	63.2*	42.0	85.2*	3.1
Nc1c(C(=O)Nc2ccc(S(=O)(=O)N3CCCC3)cc2)sc2nc3ccc(OC(F)(F)F)cc3cc12	7.0	-1.5	72.6*	11.7	109.2*	-3.3
C=CCN(C(=O)CCc1ccccc1OC)c1nc(-c2ccc(S(C)(=O)=O)cc2)cs1	/	-1.0	/	7.3	70.8*	/
O=C1c2ccccc2S(=O)(=O)c2cc(N3CCOCC3)ccc21	/	/	/	/	76.4*	/
Cc1ccccc1NC(=S)N(CCc1c(C)[nH]c2ccc(F)cc12)Cc1cccnc1	8.5	-4.6	10.3	-17.9	7.6	-1.2
Cc1ccccc1-c1noc(-c2ccccc2C(=O)NCC2CCCO2)n1 (stereo not given)	62.3*	-0.1	/	8.6	/	0.3
SMILES	BaF3 parental	IEC-6 cytotox	APP 5UTR inh	KLF5 inh	aSyn UTR inh	Ba/F3 V617F tox
Cc1cccc(-c2nc3cc(NC(=O)C4CCCO4)ccc3o2)c1 (stereo not given)	4.7	3.3	-137.8	-162.9	72.5*	0.8
O=c1c2ccccc2nc(/C=C/c2ccc([N+](=O)[O-])o2)n1CCCO	101.6*	7.3	22.9	18.5	-6.4	101.2*
O=C1NNC(c2ccccc2)=N/C1=C\c1ccco1	-0.3	-5.0	/	-12.3	24.1	-1.2
N#CC1=C2SCN(c3ccccc3)CN2C(=O)CC1c1cccs1 (stereo not given)	1.3	2.1	15.8	-0.2	-11.3	-0.3
Oc1ccc(N=Nc2ccc(Br)cc2)c(O)c1	0.0	28.8*	/	-62.6	-226.4	-3.9
O=C(Cn1c(-c2ccccc2)c[n+]2ccsc12)c1ccc(Br)cc1	40.5*	0.5	15.5	-12.7	-21.9	27.2*
CN(Cc1cnc2nc(N)nc(N)c2n1)c1ccc(C(=O)N[C@@H](CCC(=O)O)C(=O)O)cc1	/	/	/	/	77.5*	/
CCOC(=O)Cn1c2c(c(=N)c3c1CCC3)CCC2	11.1	-2.0	6.3	-4.7	7.4	-0.3
Fc1cccc(NC(=S)NNc2ccccc2)c1	/	5.6	/	-11.8	-139.9	/
CN1CC(=O)N(CC(=O)Nc2ccc3c(c2)CCC3)C1=O	4.7	-3.5	-27.7	-3.5	-9.3	-1.1
